B1: d6r1_design_ppi_377_dldesign_0_cycle0_af2pred (protein)
chain: EEERRRAEELRRRAEEAIERIRASTPEEAARIAGELVAWLGEEARAGTPELAEEARREMARVTREAARVLA
B2: d6r1_design_ppi_270_dldesign_0_cycle1_af2pred (protein)
chain: EEEKREAAREITERAIEEIRAAAERAAAAGQPGAGVEAGMKIGAEAVRRVREKGTEELAEEAARRMNAALAEAIRAAMALAR
B3: d6r1_design_ppi_62_dldesign_0_cycle0_af2pred (protein)
chain: VEEARALAESAEQAAEAGSYLLAALNLERAVRLAEELARRGEGLEEVRRIAERVAEVAKRVAESPEVRERAEEILRRAKRIIEEI
B4: d6r1_design_ppi_82_dldesign_0_cycle1_af2pred (protein)
chain: AAATQQQLTQAVRDALLARVAAVAADPSQAELLRRVTRSAVLMMGALEGLEGARAFAERAIAAAAAVGPEAAAAVREGAREGLEEYAA
B5: d6r1_design_ppi_463_dldesign_0_cycle0_af2pred (protein)
chain: GLIEELLAEARAEVEAEIAARREEARRLAAEGEESEDTEEKRARAEELLAEAAEREAQADSIAAQAAFRRAAELTRQLAAAA
B6: d6r1_design_ppi_239_dldesign_0_cycle1_af2pred (protein)
chain: DKAVLEEAEKVFKEALAVAEEIVAEGAKNPAYAAFAKAFAKQLKAQLAEAKKLTPEEALKAAKKLLDAAKQALKLVSE
B7: d6r1_design_ppi_138_dldesign_0_cycle1_af2pred (protein)
chain: GKKKEEAEKLIKEAKEVKEKAEEAAKLAKELGNEEAAKAAQKAIEEAEKAIEAAKEGKLEEARLHLAKAKGYLLRAQGLIANKLAAA
B8: d6r1_design_ppi_30_dldesign_0_cycle0_af2pred (protein)
chain: EKEEIIKKAKELKEQAEKVLAEDVSPLAKKVAEQAIKHAEKAIEAAKAGDLEEAKAHLSSAEAFVLGLTR
B9: d6r1_design_ppi_2_dldesign_0_cycle0_af2pred (protein)
chain: EEERRRAIEAAEGAVEAARKNLELFREAHPEATEEIARLEARVEEARREAERAREEGASVEEARRVLERARAVQAEITRALHRANLA
B10: d6r1_design_ppi_198_dldesign_0_cycle1_af2pred (protein)
chain: GEAEKVEKAKEKAAEKINEALALASKGAIEGDVEKVKEAKEILKEAVKEAKAVSPEAAKYAEELAKKAEEIIEAMEKSAKAAA
B11: d6r1_design_ppi_575_dldesign_0_cycle0_af2pred (protein)
chain: SAEEEAAKEEAKAVLAQAEAILEQAKALAAQQPWAAGIAALARTAIRLAKESLEKGLELLPDAKALTEAAAGIVAAA
B12: d6r1_design_ppi_398_dldesign_0_cycle0_af2pred (protein)
chain: STAASLATGARVIANLFERAIEAAADPATRAEAEGLARSAAEIGALIGPELAAIAEAGLAAIGDLAAMRAELERVRALAAAA
B13: d6r1_design_ppi_463_dldesign_0_cycle1_af2pred (protein)
chain: GPFEAAYAEALAEVEAEIAALKAEAEKVAAAGKKTGKTAEAAAKAEELKAKAAELEAQKESIAAQRAFRRLAAQTAAQAAAA
B14: d6r1_design_ppi_593_dldesign_0_cycle1_af2pred (protein)
chain: SKNVELAEKAQEVVKRAKEVGKLVPEKAEEIISTSNQALAYALNPHTVAKGEKLLEEATKLVEEAEKEAK
B15: d6r1_design_ppi_381_dldesign_0_cycle1_af2pred (protein)
chain: DEARAIIVSSLSEAAALDPAVAPLAMRAAALSINPATAAAAMAEAIAAMRAAGATVPEVAALADRAEAAA
B16: d6r1_design_ppi_484_dldesign_0_cycle1_af2pred (protein)
chain: GEEAERESKEALERVRELLRRLNELAAQRAAHPAELRATAAALVEAGKEALANPNASEEAKQLGAFGVTLGQTVLAALDAAAA
B17: d6r1_design_ppi_583_dldesign_0_cycle1_af2pred (protein)
chain: MNIEELTALAEEHEAKAKALAAAGAPAIEVVSAATLAVRYYNEAAKLLAKIDPAKAKEYTAKAEAIRAAAAAYIRAQLARSAAA
B18: d6r1_design_ppi_13_dldesign_0_cycle1_af2pred (protein)
chain: AAEAKAAEKAARAELAKLRAVAAANPVHGGEILLAVARAAAEVNRLIAKGLAGTPEEAKAAAEAAKAAVAKARAEAAALA
B19: d6r1_design_ppi_377_dldesign_0_cycle1_af2pred (protein)
chain: MEDEELAEKIRERAKEAIAQIRASSPEQAALLAGTLVAEFGEWARSGTPEVAAVAHEEMNRVTGEAAKVIA
B20: d6r1_design_ppi_518_dldesign_0_cycle0_af2pred (protein)
chain: SAATLAQYNQLSGQASRLLMQAAQTGSVELAQQALQYAQQALQLAQQASANNAEGAKQLLEIAQATLAAVQ
B21: d6r1_design_ppi_251_dldesign_0_cycle0_af2pred (protein)
chain: DAARALLLRTAENAAQMLRLLGVDEATAEAVLARLTAAAAAGPAAFAAAARAAAAELEAQPSLNARTAGAALRTAAATAEAEIAAL
B22: d6r1_design_ppi_2_dldesign_0_cycle1_af2pred (protein)
chain: AEAKKKAIEDAEGAAEAAKKFLDLFKEAFPEAKETIAALQAKVEAAKKAAEKARKEGADVATAQAVLDQARAVQVDIINALNEATRS
B23: d6r1_design_ppi_197_dldesign_0_cycle0_af2pred (protein)
chain: AAELAALEAEFRDQLEVARQAARFSPASAAAFLAGVAASLRRRLPPALGAAFAARADAAAAAARLLGEDPAAGEALFAAVLA
B24: d6r1_design_ppi_222_dldesign_0_cycle1_af2pred (protein)
chain: SAEAAALKEEAEKLGKEALAAAEELKKVDPEKGERLKSQIKGLELQAISSYDLAAVNPAALATAKKAREQLEKLGREAKEAV
B25: d6r1_design_ppi_575_dldesign_0_cycle1_af2pred (protein)
chain: GAALAAQRAEAREVLARARAIEAQAQALAATQPAAAGIGSLARQAIELASRSLEEGLELLPSARALVEVAAGIVAAA
B26: d6r1_design_ppi_11_dldesign_0_cycle1_af2pred (protein)
chain: EMEKAQKELLEAANKAMTTLFKAAAAASAKGDNATAGQLVEAAGEVSKLAKEAVKKSPEAMKEAAKKLKEAAAAGAKLGAA
B27: d6r1_design_ppi_51_dldesign_0_cycle0_af2pred (protein)
chain: ALAEAQKQLAQARALVLGAEAAVEHAERSSPEEGRRALAAARDLIAQAKEKAKAAAKHPETKAEAEKLLKEAEKLEARAAAVEAAL
B28: d6r1_design_ppi_468_dldesign_0_cycle1_af2pred (protein)
chain: AQAALDAAIAAARAAAALAREAGDDTAAAFFESAALVLEGGPANMPLAIRLTEAGIRSARARLDPATAAKVAALGEAAIAAARAAAAA
B29: d6r1_design_ppi_3_dldesign_0_cycle0_af2pred (protein)
chain: EEELARAAEAARRQAEVAEALAEQAAAADPANQPLADEARRLAERARELAERGATVEEIREALLEVSRAAARAAAALNAAVAA
B30: d6r1_design_ppi_478_dldesign_0_cycle1_af2pred (protein)
chain: AAARAAAQQLLMEVAEELIKLGAKEAARLALRAIGLLLSDPAQGVAAAKEAAKKAKEEAPENGEELAKKLEEAAKLAAA
B31: d6r1_design_ppi_373_dldesign_0_cycle1_af2pred (protein)
chain: EKEELIKKAKEALEKAKKAAKEAAADPELAKKAKKLAEEAKKAVEKAKKSGKEEAKKLAEKAKAAAAKAEAYALLAQGRAAA
B32: d6r1_design_ppi_232_dldesign_0_cycle0_af2pred (protein)
chain: AEEFAEEAKKELEEIEKMIKEGEARADGEQIAVEAIEKAGEALKKAKEFKKKDPKVGEEAAKEFLKAINEATKAANAKAAAA
B33: d6r1_design_ppi_397_dldesign_0_cycle1_af2pred (protein)
chain: GEEEEEKKRKEEIKKAIKEAAEKAKEAGPAETRPEIEAAEKLALEDPKAGMNRLLAIGAREPATAPYLVEGAEKVSALLKS
B34: d6r1_design_ppi_617_dldesign_0_cycle0_af2pred (protein)
chain: AAARAQALLNEALALLFEAAARSRDGAPILRAASLAAQGFLTGEAAPEALAYIEAVAKEHPEVRELILEAARLFAEAAAL
B35: d6r1_design_ppi_203_dldesign_0_cycle1_af2pred (protein)
chain: AQEQVVKEAQQLLLAASQAISKALVRAAQGTLQQADIEAAQKLIEAAAKAAEKAPPEAKARLNKGVEGLKELLEGALQTAKLAK
B36: d6r1_design_ppi_229_dldesign_0_cycle0_af2pred (protein)
chain: EEARELARRTAEEAEELIKKALPEEDRELAELAGDLVRAGAEAATTNPAQGRAAFRTAAGILRSAGAEEAAEEVERRMEEMLRRIA
B37: d6r1_design_ppi_311_dldesign_0_cycle1_af2pred (protein)
chain: MTPEEVAARAAELLAWLRAQAALDPEMAALGAAGLELVLAHSPELAARAVRQLERARRMPPADALRVGALIAQAYAAQVERARA
B38: d6r1_design_ppi_243_dldesign_0_cycle1_af2pred (protein)
chain: AEAVARAARDARAQIELAEALLKQGLAAAKTDPAQALLAYNAALAAARSAVRIAARAPEVLEEARAALAAVEAAKAKVQAQAA

What follows are binders tested against CD276, Q5ZPR3.
CD276, Q5ZPR3, sequence (Q5ZPR3 whole entry): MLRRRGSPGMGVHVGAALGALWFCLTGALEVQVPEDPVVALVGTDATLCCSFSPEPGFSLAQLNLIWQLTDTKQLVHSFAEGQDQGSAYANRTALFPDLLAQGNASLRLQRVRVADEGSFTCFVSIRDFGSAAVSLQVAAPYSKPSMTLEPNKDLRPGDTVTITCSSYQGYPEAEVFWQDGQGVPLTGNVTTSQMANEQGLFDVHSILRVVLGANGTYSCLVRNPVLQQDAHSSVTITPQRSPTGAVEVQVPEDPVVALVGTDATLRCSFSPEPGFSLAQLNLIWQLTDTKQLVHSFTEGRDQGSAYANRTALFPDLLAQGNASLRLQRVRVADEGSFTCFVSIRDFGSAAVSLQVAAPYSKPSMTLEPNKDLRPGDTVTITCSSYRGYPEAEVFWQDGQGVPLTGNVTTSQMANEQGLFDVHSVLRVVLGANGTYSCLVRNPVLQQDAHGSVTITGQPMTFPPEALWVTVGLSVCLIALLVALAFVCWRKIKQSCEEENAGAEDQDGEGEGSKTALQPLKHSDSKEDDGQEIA
In the case of B1, the “binding in a display sort” value is reported as “not found (inactive)”. In the case of B2, the “binding in a display sort” value is reported as “not found (inactive)”. With B3 the “binding in a display sort” value was “not found (inactive)”. B4 was tested, and the “binding in a display sort” value was “not found (inactive)”. B5 was tested, and the “binding in a display sort” value was “not found (inactive)”. In the case of B6, the “binding in a display sort” value is reported as “not found (inactive)”. With B7 the “binding in a display sort” value was “not found (inactive)”. In the case of B8, the “binding in a display sort” value is reported as “not found (inactive)”. In the case of B9, the “binding in a display sort” value is reported as “not found (inactive)”. B10 was tested, and the “binding in a display sort” value was “not found (inactive)”. With B11 the “binding in a display sort” value was “not found (inactive)”. With B12 the “binding in a display sort” value was “not found (inactive)”. B13 was tested, and the “binding in a display sort” value was “not found (inactive)”. B14 was tested, and the “binding in a display sort” value was “not found (inactive)”. B15 was tested, and the “binding in a display sort” value was “not found (inactive)”. In the case of B16, the “binding in a display sort” value is reported as “not found (inactive)”. With B17 the “binding in a display sort” value was “not found (inactive)”. In the case of B18, the “binding in a display sort” value is reported as “not found (inactive)”. In the case of B19, the “binding in a display sort” value is reported as “not found (inactive)”. In the case of B20, the “binding in a display sort” value is reported as “not found (inactive)”. In the case of B21, the “binding in a display sort” value is reported as “not found (inactive)”. In the case of B22, the “binding in a display sort” value is reported as “not found (inactive)”. For B23, the “binding in a display sort” value was “not found (inactive)”. With B24 the “binding in a display sort” value was “not found (inactive)”. For B25, the “binding in a display sort” value was “not found (inactive)”. In the case of B26, the “binding in a display sort” value is reported as “not found (inactive)”. In the case of B27, the “binding in a display sort” value is reported as “not found (inactive)”. In the case of B28, the “binding in a display sort” value is reported as “not found (inactive)”. For B29, the “binding in a display sort” value was “not found (inactive)”. With B30 the “binding in a display sort” value was “not found (inactive)”. B31 was tested, and the “binding in a display sort” value was “not found (inactive)”. In the case of B32, the “binding in a display sort” value is reported as “not found (inactive)”. In the case of B33, the “binding in a display sort” value is reported as “not found (inactive)”. For B34, the “binding in a display sort” value was “not found (inactive)”. In the case of B35, the “binding in a display sort” value is reported as “not found (inactive)”. In the case of B36, the “binding in a display sort” value is reported as “not found (inactive)”. For B37, the “binding in a display sort” value was “not found (inactive)”. In the case of B38, the “binding in a display sort” value is reported as “not found (inactive)”.

From article PMC13494018
